Compound activity: PubChem, National Center for Advancing Translational Sciences (NCATS)
This is a sample that favours compounds with a hit; in the whole collection about 19% have one here.
DT40 TDP1 no CPT: qHTS for Inhibitors of human tyrosyl-DNA phosphodiesterase 1 (TDP1): qHTS in cells in absence of CPT. DT40 Tdp1-/- hTDP1 cells, no CPT, ATP luminescence, 48 h. Potency, µM (doses to about 46.2 µM), for the others: top-dose activity change, negative = growth inhibition, usual class: inhibitors. 420,000 compounds, 15% hits. AID 686978, 2013; further: potency means the concentration at half of the fitted maximal effect; nearly all actives have a fitted effect of over 55% in size
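Growth kinetics read by CellTiter-Glo luminescence after ≥48 hr at 37 °C. Cells: DT40 Tdp1-/- stably carrying human TDP1, 400 per well, compound exposure in the absence of CPT (DMSO vehicle).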
IL-1B inflam inh: inhibitors of inflammasome signaling (IL-1 beta secretion); THP-1 LPS/ATP IL-1B secretion, AlphaLISA, 16 h; active compounds read low; activity change, % at 57.5 µM; 360,000 compounds, 4.7% hits; in the data active means activity change below about -50%; inconclusive means mostly about -30% to -49%
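THP-1 cells pretreated 1 hr with compounds (up to 57.5 uM final), then stimulated with LPS (250 ng/mL final) plus ATP (1.25 mM final); secreted IL-1B measured by AlphaLISA after 16 hr, decreased signal indicating inhibition.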
uPA surface inh: inhibitors of cell surface uPA generation. cell surface uPA generation assay, qHTS. Potency, µM (series often up to 38.3 µM), for the others: at the highest dose activity change, negative = inhibition, most hits filed as inhibitors. 330,000 compounds, 0.31% hits. AID 540303; active means well fitted inhibition curve with a large enough effect; inconclusive means small, poorly fitted or top-dose-only effect; inactive means no such curve, though single readings can be large or run the other way; tested in mouse RAW 264.7 cells; further: potency means the concentration at half of the fitted maximal effect; nearly all actives have a fitted effect of over 55% in size
HT1080-NT tox: kills 2HG-producing HT-1080-NT fibrosarcoma cells; 360,000 compounds, 1.6% hits; HT-1080-NT fibrosarcoma viability, CellTiter-Glo ATP luminescence, 48 h; AID 686970; Potency, µM (highest dose often 46.1 µM), for the others: at the highest dose activity, negative = less viability, usual class: cytotoxic;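 further: NT is the 2HG producing partner of a matched IDH1 knockdown line; potency means the concentration at half of the fitted maximal effect; 0% = DMSO-treated cells and -100% = media-only wells without cells; nearly all actives have a fitted effect of over 55% in size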
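Read-out is CellTiter-Glo luminescence after 10 minutes at room temperature, following 48 hours' compound treatment of HT-1080-NT cells (750 cells/well, RPMI, 5% FBS, 37 degrees C).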
HT1080 IDH1KD tx: HT-1080 IDH1 knockdown cell toxicity (counter line); HT-1080 IDH1 knockdown viability, ATP luminescence, 48 h; Potency, µM (highest dose often 46.1 µM), inactives show at the highest dose activity, negative = toxicity, hits mostly cytotoxic; 360,000 compounds, 2% hits; AID 686971;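 further: potency means the concentration at half of the fitted maximal effect; 0% = DMSO wells and -100% = cell-free medium wells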
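CellTiter-Glo luminescence after 48 h compound exposure at 37 degrees C of IDH1-knockdown HT-1080 cells in 5% FBS RPMI. %Activity scaled between DMSO wells and cell-free media wells, with curves fitted and assigned curve classes.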
TDP1 cell CPT: DT40-hTDP1 cell growth loss with CPT; 420,000 compounds, 12% hits; Potency, µM (doses to about 46.2 µM), for the others: at the highest dose activity change, negative = growth inhibition, usual class: inhibitors; chicken DT40 Tdp1-/-;hTDP1 cells + 20 nM CPT, ATP luminescence, 48 h; AID 686979; further: potency means the concentration at half of the fitted maximal effect; nearly all actives have a fitted effect of over 55% in size
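Chicken DT40 Tdp1-/- cells stably complemented with human TDP1 were seeded at 400 cells/well in medium containing 20 nM camptothecin, exposed to pin-transferred compounds, and grown at 37 °C for at least 48 hr. Viability was read as ATP luminescence.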
The depositor's hits bear a star; i = inactive; ? = inconclusive; / = no result shown; [ ] = remark or other dose. Unless noted, the call rests on the fitted dose curve; in most records, active means well fitted curve in the direction sought with a large enough effect; inconclusive means small, poorly fitted or top-dose-only effect, or another doubt; inactive means no such curve, though single readings can be large; an effect the other way counts as inactive or inconclusive. Unless noted, on the % scale 0 is the no-effect control and ±100 the full control effect.

SMILES | DT40 TDP1 no CPT | IL-1B inflam inh | uPA surface inh | HT1080-NT tox | HT1080 IDH1KD tx | TDP1 cell CPT
OCC(CO)c1cnnc2ccccc12 | -12.2% | 3.1 | -2.7% | 1.6% | 19.1% | -5.4%
COc1ccccc1CCNS(=O)(=O)c1ccc(C(=O)O)n1C | -2.6% | -12.3 | 1.0% | 6.2% | 0.5% | 8.2%
COCCN1C(=O)CS/C1=C(/C#N)C(=O)NCc1ccco1 | 0.5% | -18.2 | 2.6% | 1.3% | -1.7% | -3.6%
COc1ccc(C2=NN(C(=O)c3cccs3)C(O)(C(F)(F)F)C2)cc1 (stereo not drawn) | 16.4µM* | -52.5* | -10.2% | -17.8% | -24.7% | ?
Cc1ccc(/C=N/N2CCN(C3c4ccccc4-c4ccccc43)CC2)o1 | 18.4µM* | -13.1 | -10.5% | 5.1% | -12.4% | ?
COc1ccc(N(C(=O)c2snc(C(N)=O)c2N)C(C(=O)NC2CCCCC2)c2ccc(C)o2)cc1 (stereo not drawn) | 16.4µM* | -50.3* | -5.3% | ? | -7.6% | ?
CCOC(=O)C1=C(C)Nc2ccccc2N=C1NC(=O)c1cc(C)on1 | -26.3% | 0.0 | 20.3% | -0.4% | -0.3% | -27.2%
CC(C)Oc1ccc(CNC(=O)c2ccc3nc(Cc4ccccc4)oc3c2)cc1 | -28.3% | / | / | / | / | ?
CC(=O)Nc1ccc(Nc2ccc3c4c(cc(=O)n3C)-c3ccccc3C(=O)c24)cc1 | 6.51µM* | ? | -8.2% | 0.9% | -1.8% | -24.8%
COc1ccc(CCNC(=O)CCC(=O)N2CC(C)Oc3ccccc32)cc1OC (stereo not drawn) | ? | -25.7 | -6.1% | 0.7% | -2.0% | -21.0%
CC(C)c1ccc(CNC(=O)CCc2ccccc2)cc1 | ? | 18.6 | 2.5% | -4.7% | 0.5% | -21.4%
c1ccc(N2CCN(c3cccc(-c4cc5ccccc5s4)n3)CC2)nc1 | 2.8% | 25.5 | / | 13.5% | -0.6% | -4.8%
CCOC(=O)CC(NC(=O)c1cc2cc(OC)ccc2oc1=O)c1ccc(OC)cc1 (stereo not drawn) | -6.2% | / | / | / | / | ?
CC(=O)CSc1ccc(C(=O)O)cn1 | 3.9% | 31.5 | -0.5% | 15.0% | 23.4% | -29.8%
CCCn1c(C(C)NC(C)=O)nc2ccccc21 (stereo not drawn) | -28.5% | 45.5 | 10.7% | -1.4% | 4.9% | ?
Cc1ccc([C@@H]2C[C@H]3[C@@H](CN2S(=O)(=O)c2ccc(C)cc2)C(=O)C[C@@H](c2ccc(C)cc2)N3S(=O)(=O)c2ccc(Cl)cc2)cc1 | -17.6% | 4.3 | / | 0.7% | 17.1% | -5.6%
CC1(C(=O)Nc2cccnc2)Cc2c(-c3cccc(C(F)(F)F)c3)ccnc2O1 (stereo not drawn) | 23.1µM* | -4.2 | / | 0.1% | -3.1% | 16.4µM*
Cc1c(C(=O)N(Cc2cccc(Br)c2)C2CCS(=O)(=O)C2)oc2ccccc12 (stereo not drawn) | 20.6µM* | -14.1 | 9.8% | -22.6% | ? | ?
O=C(NC(=S)Nc1ccc(Cc2ccncc2)cc1)c1ccccc1F | ? | -74.1* | -2.7% | -22.5% | -18.4% | ?
COc1ccc(-n2nc(C(=O)NCC(=O)N3CCN(c4ccccc4)CC3)c3ccccc3c2=O)c(OC)c1 | ? | -1.0 | -4.2% | 5.0% | 1.9% | ?
COCCCn1cc(CN2CC(N3CCCCC3)CS2(=O)=O)nn1 (stereo not drawn) | 0.4% | 22.0 | / | 21.1% | 0.5% | 0.9%
O=C(c1cc(COc2ccc(-n3cncn3)cc2)on1)N1CCCC1 | -21.4% | -3.0 | 8.9% | 19.2% | 8.7% | -19.5%
COc1ccccc1C(=O)Nc1cccc(C(=O)OCc2cc(=O)n3ccsc3n2)c1 | -18.8% | / | / | / | / | -20.1%
CCc1ccc2c(CN3CCN(S(=O)(=O)c4ccccc4F)CC3)cc(=O)oc2c1 | 23.1µM* | -25.1 | -8.5% | -0.7% | 2.0% | -95.1%
C(=N\Nc1ncnc2nc[nH]c12)/c1cccs1 | 1.9% | -73.8* | ? | -8.2% | -4.5% | 1.8%
SMILES | DT40 TDP1 no CPT | IL-1B inflam inh | uPA surface inh | HT1080-NT tox | HT1080 IDH1KD tx | TDP1 cell CPT
CN(C)c1ncc2nc(-c3cccs3)c(=O)n(C)c2n1 | 18.0% | / | / | / | / | -1.6%
O=C(Nc1cccc(C(F)(F)F)c1)c1cccnc1 | -15.4% | -3.1 | / | 10.6% | 26.8% | -24.2%
O=C(c1ccc2c(c1)N(Cc1ccc(F)cc1)C(=O)c1ccccc1S2(=O)=O)N1CCCC1 | 16.4µM* | / | / | / | / | 23.1µM*
CCCc1nc(SCC(=O)Nc2nc3c(s2)CCCC3)c2ccccc2n1 | -1.3% | -23.6 | -8.7% | 0.3% | 2.9% | ?
COc1ccc(Cc2c(-c3ccccc3)nc3c4ccccc4ccn23)c(C)c1 | 14.6µM* | -12.2 | / | -25.0% | ? | ?
Cc1ccc(C)c(NC(=S)Nc2cccc3cnccc23)c1 | 16.4µM* | 31.7 | 8.9% | ? | -7.4% | 14.6µM*
COc1ccc(OC)c(NC(=O)CN(c2ccc(C)cc2)S(=O)(=O)c2c(C)noc2C)c1 | ? | 0.0 | 5.8% | -20.8% | -10.9% | ?
COc1ccc2c(c1)[nH]c1c(=O)n(CCC3=CCCCC3)cnc12 | 23.1µM* | -3.9 | -4.8% | 10.3% | 11.2% | ?
Cc1ccc(-n2c(C)cc(C(=O)CSc3nnnn3C)c2C)cc1 | 20.6µM* | ? | -2.4% | -8.1% | -1.5% | 18.4µM*
CC(=O)Nc1cccc(NC(=O)CSc2cn(CC(=O)N3CCCCCC3)c3ccccc23)c1 | ? | / | / | / | / | 18.4µM*
CC1CN(C(=O)N2CCC(C(=O)NCCCc3ccccc3)CC2)c2ccccc2O1 (stereo not drawn) | ? | / | / | / | / | 20.6µM*
CCN(Cc1cccc(OC)c1)CC1CCCN(CCc2cccc(OC)c2)C1 (stereo not drawn) | ? | -10.8 | -0.5% | 1.7% | -0.7% | 14.6µM*
COCOCCn1cc(CN2CCS(=O)(=O)N(Cc3ccc(-c4ccncc4)cc3)C(C(C)C)C2=O)nn1 (stereo not drawn) | -98.4% | 19.9 | / | 4.0% | 0.6% | -99.2%
Cc1ccc(-n2nc3c(N4CCC(C(=O)NCc5ccc(C)o5)CC4)nnc(C)c3c2C)cc1 | ? | -0.9 | ? | 20.6µM* | 18.4µM* | 23.1µM*
COc1cc2c(-c3cccc(Cl)c3)nc3c(c(C)nn3-c3ccccc3)c2cc1OC | -2.9% | / | / | / | / | -2.1%
